Test results from the supplement of paper PMC8728848.
Only a selection was taken, and the strongest signals are over-represented in it overall.

What was measured:
Assay in all cases: glycan array binding signal (z-score within array); higher = stronger binding
Conditions in all cases: glycan notation: IUPAC condensed, linker removed
Gal(b1-6)Gal = target: Gal(b1-6)Gal
Procedure, shortened: (§1)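 Columns mapping to the same glycan were averaged after glycan names were converted to IUPAC-condensed notation. The data come from 3228 arrays in the Consortium for Functional Glycomics database, limited to those with an available protein sequence. Binding is reported as a within-array Z-score averaged across arrays of one protein sequence and across linkers.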

Gal6S(b1-4)Glc6S = target: Gal6S(b1-4)Glc6S
Procedure, shortened: as §1

GalNAc(b1-3)GalNAc = target: GalNAc(b1-3)GalNAc
Procedure, shortened: as §1

GalNAc(b1-4)GlcNAc = target: GalNAc(b1-4)GlcNAc
Procedure, shortened: as §1

GalNAc(b1-6)GalNAc = target: GalNAc(b1-6)GalNAc
Procedure, shortened: as §1

GalNAc3S(b1-4)GlcNAc = target: GalNAc3S(b1-4)GlcNAc
Procedure, shortened: as §1

Glc(b1-6)Glc = target: Glc(b1-6)Glc
Procedure, shortened: as §1

GlcA(b1-3)GlcNAc = target: GlcA(b1-3)GlcNAc
Procedure, shortened: as §1

GlcNAc(b1-3)Gal = target: GlcNAc(b1-3)Gal
Procedure, shortened: as §1

GlcNAc(b1-3)Gal(b1-4)Glc = target: GlcNAc(b1-3)Gal(b1-4)Glc
Procedure, shortened: as §1

[1] = target: GlcNAc(b1-3)Gal(b1-4)GlcNAc(b1-3)Gal(b1-4)GlcNAc(b1-2)Man(a1-3)[GlcNAc(b1-3)Gal(b1-4)GlcNAc(b1-3)Gal(b1-4)GlcNAc(b1-2)Man(a1-6)]Man(b1-4)GlcNAc(b1-4)GlcNAc
Procedure, shortened: as §1

[2] = target: GlcNAc(b1-3)[GlcNAc(b1-4)][GlcNAc(b1-6)]GlcNAc
Procedure, shortened: as §1

[3] = target: Man(a1-2)Man(a1-6)[Man(a1-3)]Man(a1-6)[Man(a1-2)Man(a1-2)Man(a1-3)]Man
Procedure, shortened: as §1

[4] = target: Man(a1-2)Man(a1-6)[Man(a1-3)]Man(a1-6)[Man(a1-2)Man(a1-2)Man(a1-3)]Man(b1-4)GlcNAc(b1-4)GlcNAc
Procedure, shortened: as §1

Neu5Ac(a2-3)Gal = target: Neu5Ac(a2-3)Gal
Procedure, shortened: as §1

[5] = target: Neu5Ac(a2-3)Gal(b1-3)GalNAc(b1-3)Gal(a1-4)Gal(b1-4)Glc
Procedure, shortened: as §1

[6] = target: Neu5Ac(a2-3)Gal(b1-3)GlcNAc(b1-2)Man(a1-3)[GlcNAc(b1-4)][Neu5Ac(a2-3)Gal(b1-3)GlcNAc(b1-2)Man(a1-6)]Man(b1-4)GlcNAc(b1-4)GlcNAc
Procedure, shortened: as §1

[7] = target: Neu5Ac(a2-3)Gal(b1-4)GlcNAc(b1-2)Man(a1-3)[Neu5Ac(a2-3)Gal(b1-4)GlcNAc(b1-2)Man(a1-6)]Man(b1-4)GlcNAc(b1-4)GlcNAc
Procedure, shortened: as §1

[8] = target: Neu5Ac(a2-3)Gal(b1-4)GlcNAc(b1-2)Man(a1-3)[Neu5Ac(a2-3)Gal(b1-4)GlcNAc(b1-2)Man(a1-6)]Man(b1-4)GlcNAc(b1-4)[Fuc(a1-6)]GlcNAc
Procedure, shortened: as §1

[9] = target: Neu5Ac(a2-3)Gal(b1-4)GlcNAc(b1-3)Gal(b1-4)GlcNAc(b1-3)[Neu5Ac(a2-3)Gal(b1-4)GlcNAc(b1-3)Gal(b1-4)GlcNAc(b1-6)]GalNAc
Procedure, shortened: as §1

[10] = target: Neu5Ac(a2-3)Gal(b1-4)GlcNAc(b1-3)Gal(b1-4)GlcNAc(b1-6)[Gal(b1-3)]GalNAc
Procedure, shortened: as §1

[11] = target: Neu5Ac(a2-3)Gal(b1-4)[Fuc(a1-3)]GlcNAc(b1-6)[Gal(b1-3)]GalNAc
Procedure, shortened: as §1

[12] = target: Neu5Ac(a2-3)Gal6S(b1-4)GlcNAc
Procedure, shortened: as §1

[13] = target: Neu5Ac(a2-3)[GalNAc(b1-4)]Gal(b1-4)GlcNAc
Procedure, shortened: as §1

[14] = target: Neu5Ac(a2-6)Gal(b1-4)GlcNAc(b1-2)Man(a1-3)[GlcNAc(b1-2)Man(a1-6)]Man(b1-4)GlcNAc(b1-4)GlcNAc
Procedure, shortened: as §1

[15] = target: Neu5Ac(a2-6)Gal(b1-4)GlcNAc(b1-3)Gal(b1-4)GlcNAc(b1-3)Gal(b1-4)GlcNAc
Procedure, shortened: as §1

[16] = target: Neu5Ac(a2-6)Gal(b1-4)GlcNAc(b1-3)Gal(b1-4)GlcNAc(b1-3)[Neu5Ac(a2-6)Gal(b1-4)GlcNAc(b1-3)Gal(b1-4)GlcNAc(b1-6)]GalNAc
Procedure, shortened: as §1

[17] = target: Neu5Ac(a2-6)Gal(b1-4)GlcNAc6S
Procedure, shortened: as §1

[18] = target: Neu5Ac(a2-6)GalNAc(b1-4)GlcNAc
Procedure, shortened: as §1

[19] = target: Neu5Ac(a2-6)GalNAc(b1-4)GlcNAc6S
Procedure, shortened: as §1

[20] = target: Neu5Ac(a2-8)Neu5Gc(a2-3)Gal(b1-4)GlcNAc
Procedure, shortened: as §1

B1: Clec12b (Mus musculus), Q149M0 (protein)
chain: MSDEVTYATLMLQDSARVRGNQDGNNLRKEGHPAQSSLWRGAALSLMTLCLVLVTGLVTLATMFLQVSNDINSDSEKLSQLQKSIHPQQDNLSESLNSSRKSLTEESLQSQISALLERQEQMATKLCKEFLIHASDHKCNPCPKTWQWYGNSCYYFSINEEKSWSDSRKDCIDKNATLVKIDSTEERDLLQSQLSLTFSFFWLGLSWNSSGRNWLWEDGSFPPPTLFSDKELASFNGSRDCAYFERGNIYASRCSAEIPWICEKTASLVKTEDLD
- glycan array binding signal (z-score) (Gal(b1-6)Gal): -0.5
- glycan array binding signal (z-score) (Gal6S(b1-4)Glc6S): 1.24
- glycan array binding signal (z-score) (GalNAc(b1-3)GalNAc): -0.125
- glycan array binding signal (z-score) (GalNAc(b1-4)GlcNAc): 0.301
- glycan array binding signal (z-score) (GalNAc(b1-6)GalNAc): 1.14
- glycan array binding signal (z-score) (GalNAc3S(b1-4)GlcNAc): -0.691
- glycan array binding signal (z-score) (Glc(b1-6)Glc): -0.441
- glycan array binding signal (z-score) (GlcA(b1-3)GlcNAc): -0.05
- glycan array binding signal (z-score) (GlcNAc(b1-3)Gal): -0.39
- glycan array binding signal (z-score) (GlcNAc(b1-3)Gal(b1-4)Glc): 2.54
- glycan array binding signal (z-score) [1]: -0.27
- glycan array binding signal (z-score) [2]: -0.245
- glycan array binding signal (z-score) [3]: -0.526
- glycan array binding signal (z-score) [4]: -0.428
- glycan array binding signal (z-score) (Neu5Ac(a2-3)Gal): -0.719
- glycan array binding signal (z-score) [5]: -0.593
- glycan array binding signal (z-score) [6]: -0.101
- glycan array binding signal (z-score) [7]: -0.716
- glycan array binding signal (z-score) [8]: 11.9
- glycan array binding signal (z-score) [9]: -0.513
- glycan array binding signal (z-score) [10]: -0.721
- glycan array binding signal (z-score) [11]: 2.54
- glycan array binding signal (z-score) [12]: -0.451
- glycan array binding signal (z-score) [13]: -0.538
- glycan array binding signal (z-score) [14]: -0.701
- glycan array binding signal (z-score) [15]: -0.719
- glycan array binding signal (z-score) [16]: -0.419
- glycan array binding signal (z-score) [17]: 0.459
- glycan array binding signal (z-score) [18]: -0.692
- glycan array binding signal (z-score) [19]: -0.524
- glycan array binding signal (z-score) [20]: -0.719
